Shiga toxin inh = Shiga toxin inhibition; Vero cells, Shiga toxin protein synthesis inhibition reporter; inhibition, % at 38.7 µM; 290,000 tested, 9.2% active; AID 2315; in the data active = inhibition mostly above about 28%, no sharp cut-off; inactive = mostly below about 43%; note: 0% is about no effect
AmpC inh detg = AmpC beta-lactamase inhibition with detergent present; P00811; AmpC hydrolysis of nitrocefin, absorbance 480 nm, 0.01% Triton; Potency, µM (doses to about 114 µM), without a hit: top-dose activity change, negative = inhibition, most hits filed as inhibitors; 370,000 tested, 0.041% active; AID 485294;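 note: potency is the fitted concentration of half-maximal effect; 0% = no-compound wells and -100% = no-enzyme wells; nearly all actives have a fitted effect of over 25% in size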
Target sequence (P00811 whole entry, looked up): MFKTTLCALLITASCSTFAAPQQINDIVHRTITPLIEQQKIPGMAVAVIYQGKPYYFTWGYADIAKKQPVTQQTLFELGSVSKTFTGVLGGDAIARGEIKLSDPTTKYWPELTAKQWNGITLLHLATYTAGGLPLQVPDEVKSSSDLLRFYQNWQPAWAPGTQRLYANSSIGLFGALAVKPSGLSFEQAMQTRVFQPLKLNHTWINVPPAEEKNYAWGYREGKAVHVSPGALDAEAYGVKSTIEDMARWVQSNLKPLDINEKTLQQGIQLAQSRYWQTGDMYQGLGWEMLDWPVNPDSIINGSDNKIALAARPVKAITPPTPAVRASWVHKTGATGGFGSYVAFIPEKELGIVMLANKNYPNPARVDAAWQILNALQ
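20 mM phosphate pH 7.0 + 0.01% (detergent screen) or 0.0001% Triton X-100; 5.3 nM AmpC reagent; cpd preinc 15 min RT; nitrocefin (800 uM stock) to start; A480 q20 s × 4 min; Activity was normalised to no-enzyme and no-compound control wells.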
AmpC inh no detg = blocks E. coli AmpC beta-lactamase in detergent-free assay; P00811; 330,000 tested, 0.52% active; AmpC nitrocefin hydrolysis, absorbance 480 nm, 0.0001% Triton; Potency, µM (doses to about 57.1 µM), for the others: top-dose activity change, negative = inhibition, usual class: inhibitors;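 note: potency is the fitted concentration of half-maximal effect; plate controls were no compound for no effect and no enzyme for full effect; nearly all actives have a fitted effect of over 20% in size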
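20 mM phosphate pH 7.0 + 0.01% (detergent screen) or 0.0001% Triton X-100; 5.3 nM AmpC reagent; cpd preinc 15 min RT; nitrocefin (800 uM stock) to start; A480 q20 s × 4 min; Activity was normalised to no-enzyme and no-compound control wells.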
Cycloheximide cs = affects cycloheximide protein synthesis inhibition readout, counter-screen; max response, %; 300,000 tested, 12% active; cell reporter, cycloheximide protein synthesis inhibition counterscreen; in the data active = max response mostly above about 13%, no sharp cut-off; inactive = mostly below about 14%; note: read at 38.3 µM for the half of the compounds with a filed dose; 0% is about no effect
NS1 function inh = blocks influenza NS1 protein function; 270,000 tested, 0.4% active; Potency, µM (top dose mostly 46.1 µM), for inactives: at the top dose activity, positive = more growth; AID 2326; calls by dose curve; note: potency is the fitted concentration of half-maximal effect; actives are rising curves; nearly all actives have a fitted effect of over 50% in size
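Compounds were scored for reversing the slow growth caused by influenza A NS1 in S. cerevisiae, measured by optical density at 600 nm. Assay medium contained 2% galactose at pH 6.0; NS1-free yeast of the same strain were the positive control.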
Starred values were filed as active, the others as inactive. Many of the other results were omitted from the sample, so hits are more common in it than they were. Unless noted, calls come from the whole dose curve; as a rule, active = well fitted curve in the direction sought with a large enough effect; inconclusive = small, poorly fitted or top-dose-only effect, or another doubt; inactive = no such curve, though single readings can be large; an effect the other way counts as inactive or inconclusive.

Results for COc1ccc(NC(=O)CCc2nc3ccccc3s2)c(OC)c1 ?
Shiga toxin inh: 9.8; AmpC inh detg: 0.0%; AmpC inh no detg: -9.3%; Cycloheximide cs: 12.3; NS1 function inh: 2.2%

Results for Cc1ccc(/C=N/NC(=O)c2c[nH]c3ccccc23)s1 ?
Shiga toxin inh: 77.0*; AmpC inh detg: -2.8%; AmpC inh no detg: -54.0%; Cycloheximide cs: 30.4*; NS1 function inh: -21.7%

How did Cc1ccc(OCC(=O)Nc2cccc(OCc3cc(=O)n4cccc(C)c4n3)c2)cc1C do in these assays?
AmpC inh detg: 1.1%

Results for O=C(CSc1nnc2ccccn12)Nc1ncc(Cl)cc1Cl ?
Shiga toxin inh: 35.9; AmpC inh detg: inconclusive; AmpC inh no detg: -9.0%; Cycloheximide cs: 23.3*; NS1 function inh: -10.6%

Results for COc1ccc(Cn2c(=O)[nH]c3cc(C(=O)N4CCN(c5cccc(OC)c5)CC4)ccc3c2=O)cc1 ?
AmpC inh detg: 6.6%

How did COC(=O)c1ccccc1-n1cc2c(c1-c1cccc(C)c1)c(=O)n(C)c(=O)n2C do in these assays?
AmpC inh detg: 19.9%

What do the screens show for `COc1c(O)cc2oc(-c3ccc(O)cc3)cc(=O)c2c1O`?
Shiga toxin inh: 51.4*; AmpC inh detg: -1.1%; AmpC inh no detg: -36.9%; Cycloheximide cs: 12.9*; NS1 function inh: -80.9%

Results for CC(=Nc1ccccc1)c1sc2ccccc2c1O ?
Shiga toxin inh: 139.5*; AmpC inh detg: inconclusive; AmpC inh no detg: -41.6%; Cycloheximide cs: 50.0*; NS1 function inh: -16.5%

How did N/C(=N\c1nc2ccccc2o1)NC(=O)c1ccccc1Br do in these assays?
Shiga toxin inh: 80.5*; AmpC inh detg: 12.7%; AmpC inh no detg: -30.0%; Cycloheximide cs: 32.7*; NS1 function inh: 0.5%

How did Cc1nc(Cl)sc1C(=O)Nc1ccc(C(C)(C)C)cc1 do in these assays?
Shiga toxin inh: 91.3*; AmpC inh detg: 3.5%; AmpC inh no detg: -7.7%; Cycloheximide cs: 50.2*; NS1 function inh: -41.3%

What do the screens show for `CC(C)NCC(O)COc1ccc2c(c1)CCC2` (stereo not drawn)?
Shiga toxin inh: 110.0*; AmpC inh detg: 6.2%; AmpC inh no detg: -7.4%; Cycloheximide cs: 32.5*; NS1 function inh: -7.5%

What do the screens show for `COc1ccccc1OCC(=O)NCc1ccco1`?
Shiga toxin inh: 23.8; AmpC inh detg: -4.6%; AmpC inh no detg: -15.5%; Cycloheximide cs: 8.2; NS1 function inh: -8.2%

How did O=C1CC(N2CCN(c3nc4ccccc4s3)CC2)C(=O)N1c1ccc(F)cc1 (stereo not drawn) do in these assays?
Shiga toxin inh: -6.1; AmpC inh detg: -2.1%; AmpC inh no detg: 133.2%; Cycloheximide cs: -5.6; NS1 function inh: -12.0%

How did CCOC(=O)Cn1nc(NC(=O)c2cc(OC)cc(OC)c2)cc1C do in these assays?
Shiga toxin inh: -9.2; AmpC inh detg: -1.7%; AmpC inh no detg: 3.6%; Cycloheximide cs: 4.7; NS1 function inh: 23.3%

Results for CSc1ncc(C(=O)Nc2ccccc2C(=O)c2ccccc2)c(C)n1 ?
AmpC inh detg: 19.4%

How did Cc1cc(C)cc(Nc2ncc3c(n2)CCCC3=O)c1 do in these assays?
Shiga toxin inh: 22.6; AmpC inh detg: -4.3%; AmpC inh no detg: -10.4%; Cycloheximide cs: 17.0*; NS1 function inh: 3.6%

How did COc1ccc(/C=N/NC(=O)CN2CCSCC2)cc1C do in these assays?
Shiga toxin inh: 26.4; AmpC inh detg: 3.4%; AmpC inh no detg: -30.7%; Cycloheximide cs: 17.5*; NS1 function inh: 11.7%

Results for Cc1cccc(NC(=S)N2N=CCC2c2ccccc2)c1 (stereo not drawn) ?
Shiga toxin inh: 118.7*; AmpC inh detg: -2.7%; AmpC inh no detg: -22.0%; Cycloheximide cs: 41.8*; NS1 function inh: 0.9%

Results for COc1ccc2[nH]c(O)c(N=NC(=O)c3ccc(NS(=O)(=O)c4cccs4)cc3)c2c1 ?
AmpC inh detg: inconclusive; AmpC inh no detg: -28.9%

How did COc1ccc(N2Cc3cccc(C(=O)Nc4ccc(C)c(C)c4)c3C2=O)cc1 do in these assays?
AmpC inh detg: -10.8%

How did Cc1ccccc1Cc1c(C)nc2nc(SCC(=O)N(C)c3ccccc3)nn2c1C do in these assays?
AmpC inh detg: 7.9%

How did CCC(=O)N1CCc2cc(Br)cc(S(=O)(=O)CCC(=O)NCCc3cccc(C)c3)c21 do in these assays?
AmpC inh detg: -8.1%

What do the screens show for `COc1ccc(N2CCN(C(=O)c3cc4c(=O)n(Cc5cccnc5)ccc4nc3C)CC2)cc1`?
AmpC inh detg: 2.3%

What do the screens show for `COc1ccc(CN(C)CC(=O)Nc2ccccc2C(=O)NC2CC2)cc1F`?
AmpC inh no detg: -10.2%

What do the screens show for `Cc1cccc(Nc2nc(-c3ccccc3)c(C(=O)Nc3cccnc3)s2)c1`?
Shiga toxin inh: 48.0*; AmpC inh detg: inconclusive; AmpC inh no detg: -10.6%; Cycloheximide cs: 33.4*; NS1 function inh: 4.3%

How did CC(C)(C)c1csc(NC(=O)c2cccnc2)n1 do in these assays?
Shiga toxin inh: 16.7; AmpC inh detg: -2.7%; AmpC inh no detg: -11.4%; Cycloheximide cs: 12.8*; NS1 function inh: -16.7%

How did CCOC(=O)CSc1nc(C)cc(C)c1C#N do in these assays?
Shiga toxin inh: -12.4; AmpC inh detg: -13.7%; AmpC inh no detg: -14.0%; Cycloheximide cs: -1.0; NS1 function inh: -1.3%

Results for Cc1cc(C)cc(NC(=O)C(=O)NCCc2sc(-c3cccc(F)c3)nc2C)c1 ?
AmpC inh detg: 3.4%

How did Nc1ccc2oc(-c3ccccn3)nc2c1 do in these assays?
Shiga toxin inh: 71.3*; AmpC inh detg: inconclusive; AmpC inh no detg: -14.6%; Cycloheximide cs: 33.9*; NS1 function inh: 4.2%

How did COc1ccc(NC(=O)CC2C(=O)N(C)C(=S)N2Cc2ccc3c(c2)OCO3)cc1 (stereo not drawn) do in these assays?
Shiga toxin inh: -6.7; AmpC inh detg: -18.0%; AmpC inh no detg: -17.2%; Cycloheximide cs: 0.4; NS1 function inh: 20.4%

Results for Cc1cccc(Oc2nc3ccccn3c(=O)c2/C=C(\C#N)c2nc3ccccc3s2)c1C ?
AmpC inh detg: 22.3%

How did Cc1nc(C)c(-c2ccc(SCc3ccccc3F)nn2)s1 do in these assays?
Shiga toxin inh: 118.7*; AmpC inh detg: -0.3%; AmpC inh no detg: 64.9%; Cycloheximide cs: 32.5*; NS1 function inh: 7.1%

How did O=C(/C=C/c1cccs1)Nc1sc2c(c1C(=O)O)CCCC2 do in these assays?
Shiga toxin inh: 29.7; AmpC inh detg: 1.4%; AmpC inh no detg: -23.8%; Cycloheximide cs: 24.8; NS1 function inh: -31.2%

Compound activity as filed in PubChem BioAssay.
